Sampled rows, rich in hits. Any-hit rate of the full collection: about 2%.
IL2 activator = qHTS of IL-2 Activators; activation, % (series mostly up to about 46 µM); IL-2 activation reporter assay, cell-based qHTS; stimulated with anti-CD3/CD4/CD28 beads; in transgenic mouse T cells; 0.065% of 360,000 active; in the data active means activation above about 50%; inconclusive means mostly about 30% to 49%; further: 0% is about no effect
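Quantitative HTS in unstimulated transgenic mouse T cells, with memory T cells as non-tolerant control and PMA/ionomycin as tolerance-bypass control. Compound pretreatment lasted 60 minutes before 18 h bead stimulation; EGFP/DsRed fluorescence read.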
NPSR antagonist = qHTS Assay for Antagonists of the Neuropeptide S Receptor: cAMP Signal Transduction; Q6W5P4; CHO-NPSR cells, cAMP TR-FRET, antagonist mode; Potency, µM (top dose mostly 38.3 µM), for inactives: top-dose activity change, negative = inhibition, usual class: inhibitors; 1% of 220,000 active; AID 1461, 2008; further: potency means the concentration at half of the fitted maximal effect; on the % scale 0 is the no-effect control and ±100 the full control effect; nearly all actives have a fitted effect of over 50% in size
PKM2 act = qHTS Assay for Activators of Human Muscle isoform 2 Pyruvate Kinase; Pyruvate kinase PKM (Homo sapiens), P14618; purified PKM2, Kinase-Glo ATP luminescence, activation; response scale: 0% is enzyme alone, no compound; Potency, µM (series often up to 57.5 µM), for inactives: at the top dose activation, usual class: activators; 0.34% of 260,000 active; AID 1631, 2009; further: potency means the concentration at half of the fitted maximal effect; on the % scale 0 is the no-effect control and ±100 the full control effect; nearly all actives have a fitted effect of over 55% in size
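ATP formation by purified human PK-M2, quantified via coupled luciferase luminescence after 1 h at room temperature with 0.1 mM ADP and 0.5 mM PEP final.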
ClpP mod = qHTS Assay for Activators of ClpP; ATP-dependent Clp protease proteolytic subunit (Bacillus subtilis (strain 168)), P80244; purified B. subtilis ClpP, FRET peptide cleavage, 20 min; Potency, µM (highest dose often 57.5 µM), for inactives: top-dose activity change, negative = active; 1.9% of 340,000 active; active means well fitted falling curve with a large enough effect; inconclusive means small, poorly fitted or top-dose-only effect; inactive means no such curve, though single readings can be large or run the other way; further: potency means the concentration at half of the fitted maximal effect; the source files actives as falling curves though it sought activators and does not explain the sign; nearly all actives have a fitted effect of over 65% in size
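FRET quenching reversal measured ClpP activation: 10 microg/mL B. subtilis ClpP at pH 8 with the FRET-FV decapeptide, read at 430 nm after 320 nm excitation. The 20-min minus 0-min signal was scaled between DMSO/no-enzyme wells and ADEP (5.8 microM final).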
Active calls of the source: *; ? = inconclusive; nt = not tested or not shown; ! = repeats disagree; [ ] = dose if it differs, or a comment. Unless noted, the call rests on the fitted dose curve; in most records, active means well fitted curve in the direction sought with a large enough effect; inconclusive means small, poorly fitted or top-dose-only effect, or another doubt; inactive means no such curve, though single readings can be large; an effect the other way counts as inactive or inconclusive.

SMILES	IL2 activator	NPSR antagonist	PKM2 act	ClpP mod
Cc1c(C)c2cc(Cl)c(OCc3nn[nH]n3)cc2oc1=O	0.6	-6.6%[46.1 µM]	28.2µM*	29.7%
Cc1ccc(OC(=O)c2snnc2C)cc1C	nt	nt	nt	1.3%
Nc1c(C(=O)CSc2ncccn2)c(=O)[nH]c(=O)n1C1CC1	-0.1	nt	nt	1.3%
COc1ccc(C)cc1NC(=O)CSc1nnc(-c2ccc(OC)c(OC)c2)n1N	-2.0	-5.1%[46.1 µM]	-4.2%	-1.0%
O=C(Nc1ccc(S(=O)(=O)N2CCCCC2c2cccnc2)cc1)c1ccc(Br)cc1 (stereo not drawn)	nt	nt	nt	3.1%
CNC(=O)c1c(NC(=O)c2ccc(S(=O)(=O)N(C)c3ccccc3)cc2)sc2c1CCN(C(C)C)C2	62.1*	nt	0.4%	-1.2%
COc1ccccc1C(=O)Nc1nc(-c2ccc3c(c2)OCCO3)cs1	0.3	-16.3%	0.4%	25.1µM*
Cc1ccc(C)c(-n2c(-c3ccc4c(c3)OCO4)n[nH]c2=S)c1	-2.0	?	4.7%	28.2µM*
CCOC(=O)c1sc(=NC(=O)c2ccco2)n(C)c1C	0.2	-4.8%	8.4%	nt
COC(=O)c1c(-c2ccccc2)csc1NC(=O)c1c(-c2ccccc2)noc1C	1.3	-22.3%	6.4%	?
O=C(Nc1ccccc1)c1ccccc1N=Cc1ccccc1O	-0.3	6.2%	2.2%	35.5µM*
Clc1ccc(/C=N/NC2=Nc3cccc4cccc2c34)cc1	69.6*	-12.5%[46.1 µM]	-5.4%	1.1%
O=C(O)CC(C(=O)O)c1cn(Cc2ccccc2)c2ccccc12 (stereo not drawn)	-0.6	-11.2%[46.1 µM]	-3.4%	28.2µM*
CCOC(=O)c1c(-c2ccccc2)[nH]c2ccc(O)cc12	3.7	-12.6%[46.1 µM]	0.1%	31.6µM*
CCC(C)(C)n1nnnc1C(c1cccnc1)N1CCCc2ccccc21 (stereo not drawn)	-2.6	-17.6%[46.1 µM]	-5.4%	3.1%
N=c1n(CCN2CCCCC2)c2ccccc2n1CC(O)COc1ccc(Cl)cc1Cl (stereo not drawn)	nt	nt	nt	-2.5%
COc1cc(/C=C/C(=O)Nc2ccc(C)cc2)cc(OC)c1OC	3.5	-0.9%	5.5%	-2.2%
CC(C)N1CC=C2C(C#N)=C(N)C(C#N)(C#N)C(c3ccccc3)C2C1 (stereo not drawn)	2.0	-6.1%[46.1 µM]	-3.7%	?
O=C(CCCc1c[nH]c2ccccc12)N1CCN(S(=O)(=O)c2cccs2)CC1	-1.4	-14.0%[46.1 µM]	1.58µM*	-0.4%
Cc1cc(=O)oc2cc(OCc3ccc(S(=O)(=O)N4CCOCC4)cc3)ccc12	-2.0	-17.0%[46.1 µM]	-2.9%	3.16µM*
CCCC1C(C(=O)OCC)=C(C)NC(C)=C1C(=O)OCC	0.8	-26.7%[46.1 µM]	-0.3%	20µM*
COc1ccc(-c2c([C@H]3[C@H]4C=CC[C@@H](C)[C@@H]4C(=O)N3Cc3ccccc3)ccc3ccccc23)cc1OC	-0.5	6.31µM*	-0.1%	?
Cc1ccc(S(=O)(=O)N(CC(=O)NC2CC2)c2ccc(C)c(Cl)c2)cc1	-0.7	nt	26.3%	15.8µM*
Fc1ccc(N/N=C/c2ccncc2)c(F)c1	-0.5	4.5%	-5.7%	22.4µM*
Cc1ccc(CC(=O)N(Cc2nc(-c3ccc(C)cc3)no2)C(C)C)cc1	nt	nt	nt	-0.3%
SMILES	IL2 activator	NPSR antagonist	PKM2 act	ClpP mod
CCOc1ccc(N2CC(C(=O)Nc3ccc(S(=O)(=O)N4CCCC4)cc3)CC2=O)cc1 (stereo not drawn)	-0.9	nt	-0.3%	nt
Cc1cc[n+](-c2nc3ccccc3nc2[N-]S(=O)(=O)c2cccs2)cc1C	-0.8	0.8%[46.1 µM]	-9.7%	8.91µM*
Nc1cc2nsnc2cc1Br	-1.6	2.51µM*	-7.1%	-0.8%
Nc1c(C(=O)Nc2ccccc2F)sc2nc(-c3ccco3)ccc12	8.3	19.8%[46.1 µM]	2.7%	28.2µM*
N#CC1(C#N)C(c2ccccc2)OC23CCCCC2C1(C#N)C(=N)O3 (stereo not drawn)	0.7	15.3%	0.2%	14.1µM*
Cc1nc2ccc(NC(=O)c3ccc(S(=O)(=O)N(C)c4ccccc4)cc3)cc2s1	-5.1	-25.6%	-2.3%	-0.5%
CCCN1CCN(S(=O)(=O)c2ccc3c(c2)NC(=O)C(C)S3)CC1 (stereo not drawn)	-2.0	nt	nt	0.2%
Cc1cccc(C=Nc2ccc3c4c(cccc24)CC3)c1O	-0.4	4.9%	2.9%	15.8µM*
COC(=O)C1=C(C(=O)OC)SC(=C2C(=S)C(C)(C)N(C(=O)C(C)C)c3ccccc32)S1	-0.4	10µM*	-6.9%	12.9%
COc1ccc(S(=O)(=O)Nc2nc(C(F)(F)F)cs2)cc1	-0.1	-8.9%[7.67 µM]	4.1%	-1.4%
Cc1cc(=O)oc2cc(OC(C)C(=O)N3CCOCC3)ccc12 (stereo not drawn)	0.5	3.7%[46.1 µM]	-15.3%	14.1µM*
Cn1ccs/c1=N\S(=O)(=O)c1ccc(Br)cc1	1.6	-8.6%[46.1 µM]	15.8µM*	-4.1%
COc1ccc2oc(C(=O)OCC(=O)NC3(C#N)CCCC3)c(C)c2c1	0.8	nt	nt	25.1µM*
COc1ccc(CNc2nc3nc(C)cc(C)n3n2)cc1OC	-1.0	-9.2%[46.1 µM]	-2.8%	-13.7%
C=CCSc1nc2ccccc2n1C(=O)/C=C/c1cc(OC)c(OC)c(OC)c1	-5.5	2.51µM*	7.7%	15.0%
COc1ccc(Cn2c(SCc3ccc(C(=O)NCc4ccccc4F)cc3)nc3cccnc32)cc1	nt	nt	nt	31.6µM*
COc1ccc(-c2cc(C(F)(F)F)nc(N3CCN(C)CC3)n2)cc1	-1.9	-11.2%[46.1 µM]	0.3%	-14.1%
CCN(CC)CCCNC(=O)c1cc2c(-c3cccc(OC)c3)nn(C)c2s1	-0.4	nt	nt	4.9%
COc1ccnc(CN(C)C(=O)C2CCC(=O)N(CCN(C)C)C2)c1 (stereo not drawn)	-0.2	nt	nt	-0.4%
Cc1ccc(S(=O)(=O)Nc2ccc3ccccc3c2)cc1	-5.6	nt	nt	1.5%
N#CC1(NC(=O)Cn2ncc(Cl)c(Cl)c2=O)CCCCC1	-3.5	nt	nt	nt
Nc1nonc1-n1nnc(C(=O)N/N=C/c2ccc(Br)cc2)c1-c1ccc2c(c1)OCO2	3.8	nt	nt	25.1µM*
O=C1Nc2ccccc2C1c1ncc(C(F)(F)F)cc1Cl (stereo not drawn)	1.6	nt	nt	-1.4%
CCCCN1CC(N(C)CCN(C)C)CS1(=O)=O (stereo not drawn)	1.4	nt	nt	-0.6%
CCc1cccc2c(N=O)c(O)[nH]c12	-1.7	5.1%	-3.3%	-2.7%
O=C(Cc1c(O)c2ccccc2[nH]c1=O)NCc1cccc(F)c1	-1.7	7.5%[46.1 µM]	-1.5%	28.2µM*
CCOC(=O)N1CCC(NC(=O)c2cnn(-c3ccc(C)cc3C)c2C2CCN(C(=O)OC(C)(C)C)CC2)CC1	nt	nt	nt	0.2%
O=C(Cc1cccs1)N1CCN(S(=O)(=O)c2ccccc2)CC1	-1.0	13.8%	26.5%	0.9%

Screening results: PubChem, National Center for Advancing Translational Sciences (NCATS)
